# Results reported in PubChem BioAssay (NCI).
# The panel holds about 83,000 compounds, 20% with a hit somewhere; the sample as a whole holds those more often.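 A percent growth of 40 corresponds to 60% growth inhibition; 0 means no net growth; -100 means all cells died. Active threshold: below 10.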 Unmarked numbers belong to inactive results. The source made the active and inactive calls.
# System: HOP-92 NSCLC
# Assay: NCI-60 one-dose screen, 48 h (100 = growth as untreated, 0 = no growth, -100 = all killed)
# Conditions: 10 µM unless noted
# Method: Growth inhibition of the HOP-92 human Non-Small Cell Lung tumor cell line is measured as a screen for anti-cancer activity. Cells are grown in 96 well plates and exposed to the test compound for 48 hours. Compounds are tested at a single concentration, which is 10^-5 M for most compounds. The reported endpoint is percent growth (GI% or GIPRCNT), where numbers from 0 - 100% represent growth inhibition, and numbers from -100% - 0 represent cell death. For example, a value of 40 represents 60% growth inhibition. A value of 0 means no net growth occurred over the course of the experiment. A value of -40 indicates 40% of cells at the beginning of the experiment died by the end of the experiment. A value of -100 means all cells are dead at the end of the experiment.
# NCI-60 Human Tumor Cell Lines Screen was performed using the standard one-dose NCI protocol, which is described in more detail at https://dtp.cancer.gov/discovery_development/nci-60/default.htm.
# Compounds with GIPRCNT values below 10 were considered active. Activity score was based on GIPRCNT using the following formula: […]
# Score is 0 for GIPRCNT values of 100 or above, 50 for GIPRCNT values of 0, and 100 for GIPRCNT values of -100.
row,Compound,growth
1,C=CCSc1n[nH]c(-c2cccs2)n1,94.7%
2,CC(=O)Oc1csc(N(C(C)=O)c2cccc(C(F)(F)F)c2)n1,45.7%
3,COC(=O)c1cc(=O)nc(N/N=C/c2ccco2)s1,85.7%
4,C=COC(=O)CCCCCCCCC,99%
5,O=C(CSC1CCc2ccccc21)N/N=C/c1ccccc1O (stereo not given),77.4%
6,CN(CCCCN(C[C@H]1Cc2ncccc2CN1)[C@H]1CCCc2cccnc21)C1CCC(F)(F)CC1,70.5%
7,C=C[C@@H]1C[C@@H]2Cc3ccccc3N1O2,126%
8,CN(C)c1oc(C2OC2c2ccccc2)nc1C#N (stereo not given),79%
9,N[C@@H]1CCN(C(=O)c2cc3cc(Cl)c(F)c(F)c3[nH]2)C1,74.1%
10,O=c1[nH]c(-c2ccccc2)nc(CN2CCCCC2)c1O,92.8%
11,CN(C)CCN1C(=O)c2ccc3c4c(ccc(c24)C1=O)C(=O)N(CCN=C=S)C3=O,-79.5% (active)
12,C=C1CCC2C(C)(CO)C(O)CCC2(C)C1C/C=C1/C(=O)OCC1Oc1ccccc1C (stereo not given),118%
13,COc1ccc(/C=C2\N=C(c3ccccc3)N(C(=O)c3ccccc3O)NC2=O)cc1,75.5%
14,O=c1cc/c(=N\Nc2ccccc2)c(=O)/c1=N/Nc1ccccc1,-1.02% (active)
15,O=c1c2sc3ncccc3c2nnn1-c1ccccc1,97.5%
16,CC(=O)Nc1ccc(S(=O)(=O)n2ccc(-c3ccc4c(c3)CCC(C)(C)O4)n2)cc1,69.8%
17,CCN1CCN(CC(=O)N2c3cccc4cccc(c34)N(C(=O)CN3CCN(CC)CC3)C2c2cn(-c3ccccc3)nc2-c2cccc([N+](=O)[O-])c2)CC1,61.4%
18,N#Cc1c(Nc2ccccc2)nc2n(c1=O)-c1ccccc1Sc1ccccc1-2,58.7%
19,CN(C[C@H]1Cc2c(cccc2N2CCN(c3ncccn3)CC2)CN1)[C@H]1CCCc2cccnc21,27.4%
20,COc1cccc(CC(C)=C(c2ccc(OCCN(C)C)cc2)c2ccc(OCCN(C)C)cc2)c1,10.2%

row,Compound,growth
1,O=C(CN1CCN(c2cc3c(cc2F)c(=O)c(C(=O)N/N=C/c2ccccc2O)cn3C2CC2)CC1)N/N=C\c1ccccc1O,52%
2,CCCN=C1NC(=O)/C(=C/c2nc(-c3ccc(OC)cc3)n3ccccc23)S1,106%
3,c1ccc(-c2cn(-c3ccccc3)c(-c3ccccc3)n2)cc1,69.4%
4,Cc1c(C(=O)/C=C/c2csc3ccccc23)[n+](=O)c2ccccc2n1[O-],43.9%
5,O=[N+]([O-])c1cccc(-c2nc3sccn3c2-c2ccnc(NCCCNS(=O)(=O)c3ccc(Cl)cc3)n2)c1,67.2%
6,COc1ccc(C(=O)N2NC(=O)/C(=C/c3ccc(F)cc3)N=C2c2ccccc2)cc1,93.7%
7,CCOC(=O)C1CCNC(=O)C1=O (stereo not given),102%
8,C=C1CCC2C3(C)COC(C)(C)OC3CCC2(C)C1C/C=C1/C(=O)OCC1Oc1ccccc1OC (stereo not given),116%
9,O=C1NN(C(=O)c2ccc(Cl)cc2)C(c2ccccc2)=N/C1=C\c1cn(-c2ccccc2)nc1-c1ccccc1,94.6%
10,CCOC(=O)c1ccc(NC(=O)N2CC(C)OC(C)C2)cc1 (stereo not given),81.2%
11,CCN(CC)c1ccc(N=O)cc1,51.9%
12,O=c1[nH]c2ccc(Br)cc2c2c1C(c1ccc(Cl)cc1)c1c(ncn3nc(-c4ccco4)nc13)O2 (stereo not given),37.7%
13,COc1cc2c(cc1OCCCCCn1c3ccccc3c3ccccc31)N=C[C@@H]1CCCN1C2=O,-65.5% (active)
14,COc1ccc(/C=N\NC(=O)CN2CCN(c3cc4c(cc3F)c(=O)c(C(=O)N/N=C/c3ccc(OC)c(OC)c3)cn4C3CC3)CC2)cc1OC,-2.77% (active)
15,CCCCCCN1CSC(=S)N(CCCCCC)C1,81.5%
16,CC(O)CN1CCCCC1 (stereo not given),111%
17,Cc1cc(C2=NNC(=O)Cc3cc4c(cc32)OCCO4)cc(C)c1N,69%
18,COc1ccc(C(=O)NC(=O)Nc2cc3c(cc2F)/C(=C/c2[nH]c(C)c(CCC(=O)O)c2C)C(=O)N3)c(F)c1,-0.4% (active)
19,Cc1nn(-c2ccc(Cl)cc2)c2ncnc(N/N=C/c3cccc([N+](=O)[O-])c3)c12,20.4%
20,COC(OC)c1ccccc1,79.6%
